Compounds with a hit are over-represented: about 3% of the library has one in this group of screens.
BH1578 lux ind = inducers of Vibrio cholerae quorum light production without autoinducers. activation, % at 18.7 µM. V. cholerae BH1578 lux reporter, luminescence, 6 h. 350,000 compounds, 0.16% hits; in the data active means activation mostly above about 9.7%, no sharp cut-off
GDH-TPI counter = GDH-TPI coupled enzyme inhibition counter-screen; inhibition, % at 4.8 µM; 360,000 compounds, 1.2% hits; GDH-TPI coupled enzyme counterscreen, NADH absorbance; in the data active means inhibition above about 30%;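 further: 0% = DMSO wells and 100% = wells lacking the enzyme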
Mtb BioA inh = inhibitors of Mycobacterium tuberculosis BioA enzyme | purified M. tuberculosis BioA enzyme, plate reader | inhibition, % at 9.99 µM | 360,000 compounds, 0.096% hits; in the data active means inhibition above about 40%
FBA Mtb inh = Mtb fructose-bisphosphate aldolase inhibition. P9WQA3. purified M. tuberculosis FBA, fluorescence read-out. inhibition, % at 1 µM. 360,000 compounds, 2.3% hits; in the data active means inhibition above about 27%;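 further: 0% = vehicle and 100% = reference inhibitor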
Target sequence (P9WQA3 whole entry, looked up): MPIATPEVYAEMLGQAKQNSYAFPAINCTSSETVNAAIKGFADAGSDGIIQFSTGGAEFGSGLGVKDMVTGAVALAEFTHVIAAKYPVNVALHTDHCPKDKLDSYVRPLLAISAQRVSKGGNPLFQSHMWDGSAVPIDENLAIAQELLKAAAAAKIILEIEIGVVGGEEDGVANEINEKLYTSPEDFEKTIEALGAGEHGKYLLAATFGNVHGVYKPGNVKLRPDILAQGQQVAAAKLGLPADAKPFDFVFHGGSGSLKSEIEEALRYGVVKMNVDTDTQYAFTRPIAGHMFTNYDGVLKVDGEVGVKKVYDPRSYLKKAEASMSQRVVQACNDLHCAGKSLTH
The depositor's hits bear a star; i = inactive; / = not tested or not shown; + = active, no number.

SMILES	BH1578 lux ind	GDH-TPI counter	Mtb BioA inh	FBA Mtb inh
COc1cc2c(cc1OC)-c1cc(NC3CCCCCC3)nc(=O)n1CC2	0.1	31.0*	4.0	15.4
C1CCN(c2nc3nonc3nc2NCC2CCOCC2)CC1	i	52.0*	0.2	3.6
C=COC(=O)c1sc2nc(C)cc(C)c2c1N	0.0	1.1	/	134.2*
CCCC(=O)Nc1ccc2c(c1)OC[C@@H](C)N(CC1CCCC1)C[C@H](C)[C@H](OC)CN(C)C2=O	/	/	2.3	/
COC(=O)c1ccc(S(=O)(=O)c2ccccc2)c(N)c1	-7.7	9.7	0.0	121.4*
CCOC(=O)c1nc(Nc2ccc(C)cc2)c2ccccc2n1	i	34.4*	1.2	-2.8
O=C(c1ccc(N2CCN(C(=O)c3ccc(F)c(F)c3)CC2)cc1)c1cccc(F)c1	-0.7	32.0*	0.9	-1.2
COc1ccc(NC(=O)Nc2ccc3c(c2)[C@@H]2C[C@@H](CC(=O)NCc4ccccn4)O[C@H](CO)[C@@H]2O3)cc1	/	/	-0.5	/
C(=N\Nc1nc2ccccc2[nH]1)/c1ccccc1	-0.7	15.0	-0.5	-0.4
CC(C)c1ccc(/C=C2\SC(N3CCOCC3)=NC2=O)cc1	-0.5	31.7*	-0.5	-0.3
COc1ccccc1Oc1ccc(S(=O)(=O)N2CCOCC2)cc1S(=O)(=O)N1CCOCC1	/	-5.2	1.9	0.0
CN(C)/C=C1\N=C(c2cccnc2Oc2ccc(Cl)cc2)OC1=O	i	32.4*	3.7	1.3
CCC(=O)Nc1cccc(-c2cnc3ccccc3n2)c1	-0.3	30.6*	-0.8	-0.8
C/C=C(/C)C(=O)O[C@@H]1c2c(ccc3ccc(=O)oc23)OC(C)(C)[C@@H]1OC(=O)/C(C)=C\C	i	16.2	-1.5	2.8
CCOC(=O)c1[nH]c2ccccc2c1NC(=O)CN1CCCCC1	-0.4	8.7	0.4	3.5
O=C(O)c1cccc(Cn2c(Cl)c(/C=N/NC(=O)c3cc4ccccc4cc3O)sc2=O)c1	i	58.9*	0.1	-0.9
CCOC(=O)C(O)C1CCc2c([nH]c3ccc(C)cc23)C1=O (configuration not stated)	-1.5	7.7	1.2	6.9
CNC[C@H]1Oc2ccc(NC(=O)CCN3CCOCC3)cc2C(=O)N([C@@H](C)CO)C[C@H]1C	/	/	1.0	/
CN1C(=O)C2(Nc3ccccc3-c3nc4ccccc4n32)c2ccccc21 (configuration not stated)	i	11.7	5.3	2.0
CCCNC(=O)N(C)C[C@@H]1Oc2ncc(-c3ccncc3)cc2C(=O)N([C@@H](C)CO)C[C@H]1C	/	/	6.1	/
Cc1noc(C)c1NC(=O)N(C)C[C@H]1Oc2ccc(NC(=O)C3CCCCC3)cc2CC(=O)N([C@H](C)CO)C[C@@H]1C	/	/	-0.1	/
COc1ccc(/C=C/C(=O)NCC(c2ccc(F)cc2)N2CCOCC2)cc1OC (configuration not stated)	-0.5	34.8*	/	9.9
Cc1noc(/C=C/N(C)C)c1S(=O)(=O)N1CCCC(C(=O)NC2CCCCC2)C1 (configuration not stated)	-0.2	57.9*	-6.3	-1.1
O=C1CC(c2ccccc2)n2nc(N3C(=O)CCC3=O)nc2N1 (configuration not stated)	i	8.9	-0.8	2.9
CCCCNC(=S)N(CCCO)Cc1cc2cc3c(cc2[nH]c1=O)OCO3	-0.8	14.2	0.5	4.4
SMILES	BH1578 lux ind	GDH-TPI counter	Mtb BioA inh	FBA Mtb inh
C/C=C/c1cnc2c(c1)C(=O)N([C@H](C)CO)C[C@H](C)[C@H](CN(C)Cc1cncnc1)O2	/	/	-5.2	/
CC(C)NC(=O)N(C)C[C@H]1Oc2ncc(C#Cc3ccncc3)cc2C(=O)N([C@H](C)CO)C[C@H]1C	/	/	-1.1	/
C[C@@H]1CCCCO[C@@H](CN(C)Cc2ccc(Cl)c(Cl)c2)[C@@H](C)CN([C@H](C)CO)C(=O)c2cc(NC(=O)C3CCCCC3)ccc2O1	/	/	-4.2	/
CCOc1ccc(/C=C/C(=O)N2CCOCC2)cc1OC	i	32.2*	-0.6	6.1
CNC(=S)N1N=C(c2cccs2)CC1c1ccc(F)cc1 (configuration not stated)	i	36.2*	4.5	8.3
Cc1ccc2nc(C)c(C(=O)N/N=C/c3ccccc3[N+](=O)[O-])cc2c1	-0.2	3.0	1.4	-4.9
CCN(CC)S(=O)(=O)c1ccc(N/N=C/c2cccnc2)nc1	i	72.8*	2.0	0.1
Cc1cc(=O)oc2cc(NC(=O)COc3ccccc3[N+](=O)[O-])ccc12	-1.2	7.3	-0.4	18.3
O=C(Cc1ccncc1)NCC[C@H]1CC[C@@H](NC(=O)C2CCCCC2)[C@@H](CO)O1	/	/	-2.2	/
O=C(CN1CCCC1)N1CCCc2c1c(=O)oc1ccc(OCc3ccccc3)cc21	-0.7	33.8*	3.8	20.9
O=C(Nc1cccc2ccccc12)c1ccc([N+](=O)[O-])cc1	0.3	4.2	-0.4	-0.1
COc1ccc(/C=N\NC(=O)c2cc3c(ccc4ccccc43)o2)cc1O	i	39.2*	-4.3	8.7
CC(C)=NNc1nc(-c2ccccc2)cs1	-0.3	1.9	/	-0.2
CC(/C=C/c1ccc2c(c1)OCO2)=N/NC(=O)c1ccc(C)nc1	-0.3	36.3*	/	3.6
COC(=O)Nc1ccc2ccc3c(NC(=O)OC)ccc4ccc1c2c43	-4.5	43.9*	/	+
CCCc1cc(=O)oc2c3c(cc(OCC(=O)NCC4CCC(C(=O)O)CC4)c12)OC(C)(C)CC3 (configuration not stated)	-0.4	18.6	1.1	+
CO[C@@H]1CN(C)C(=O)c2ccc(NC(=O)C3CC3)cc2OC[C@H](C)N(CCc2ccccc2)C[C@@H]1C	/	/	3.0	/
CSc1nnc(-c2cccn(Cc3ccccc3)c2=O)o1	-0.3	4.4	5.0	130.7*
CC1COc2c(N3CCN(C)CC3)c(F)cc3c(=O)c(C(=O)O)cn1c23 (configuration not stated)	i	25.4	-2.1	96.6*
CC1=C(C(=O)Nc2ccccc2C(=O)NCc2ccccc2)SCCO1	-0.3	-5.1	0.5	-6.1
COc1ccccc1C#Cc1cnc2c(c1)C(=O)N([C@@H](C)CO)C[C@H](C)[C@@H](CN(C)C)O2	/	/	2.4	/
Cc1c(C(=O)OCC(=O)N2CC(C)CC(C)C2)oc2ccccc12 (configuration not stated)	0.9	8.1	0.0	2.9
CC(C)(C)C(=O)c1cnc(Nc2ccccc2Cl)s1	i	16.4	-1.3	0.6
COc1cc2c(cc1OC)C(c1ccc(-c3ccc(Cl)cc3Cl)o1)=NCC2	/	31.8*	-2.9	1.9
O=C(C1CCC1)N1CCCCN2[C@H](CO)[C@@H](c3ccc(-c4cccc(F)c4)cc3)[C@@H]2C1	/	/	-0.9	/
Cn1cnc(S(=O)(=O)N[C@@H]2C=C[C@H](CC(=O)N3CCN(c4ccccc4)CC3)O[C@H]2CO)c1	/	/	-1.6	/
CCOC(=O)c1cc2c(=O)n3ccccc3nc2n(CCCOC)c1=NC(C)=O	-0.4	18.6	0.1	+
O=C(N/N=C/c1cnc2ccccc2n1)c1cccc(F)c1	-1.6	36.7*	/	-3.2
O=C(C[C@@H]1CC[C@@H](NS(=O)(=O)c2ccc(F)cc2)[C@H](CO)O1)NCCN1CCCCC1	/	/	-3.8	/
CN(C)CCNc1nc(-c2ccccc2CO)c2sccc2n1	-0.6	8.4	-0.6	12.6
